Measured values reported in PubChem BioAssay (NCI).
The panel holds about 79,000 compounds, 15% with a hit somewhere; the sample as a whole holds those more often. Activity calls are given as the source filed them. Cut-off read from the data, not from the text of the source: active = growth inhibition above about 70%; inactive = the rest.

Legend:
[1] = NCI Yeast Anticancer Drug Screen. Data for the rad52 strain (AID 147);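 note: 0% = growth of vehicle-treated control cultures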; conditions: S. cerevisiae rad52 mutant growth inhibition, hits give high values
How it was run: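 The repair-mutant yeast strain was incubated with compounds, then growth was read and inhibition derived relative to vehicle.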

[2] = NCI Yeast Anticancer Drug Screen. Data for the wt1 strain (AID 149);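 note: 0% = growth of vehicle-treated wt1 cultures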; conditions: S. cerevisiae wt1 strain (SPY 50644) growth inhibition, hits give high values
How it was run: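 Readout: yeast growth inhibition, normalised to vehicle controls, in the wt1 strain exposed to test compounds.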

[3] = NCI Yeast Anticancer Drug Screen. Data for the rad50EPP+ strain (AID 151);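 note: 0% = growth of vehicle-treated control cultures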; conditions: S. cerevisiae rad50 mutant strain, hits give high values
How it was run: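 Vehicle-normalised growth inhibition; rad50EPP+ yeast strain, altered in DNA damage repair, compound-treated.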

[4] = NCI Yeast Anticancer Drug Screen. Data for the mgt1 strain (AID 153); conditions: S. cerevisiae mgt1 mutant growth inhibition, hits give high values
How it was run: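 Vehicle-normalized growth inhibition is determined in mgt1 yeast, a strain selected for a defined alteration in DNA repair or cell cycle control.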

[5] = NCI Yeast Anticancer Drug Screen. Data for the rad50 strain (AID 155);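 note: 0% = growth of vehicle-only cultures of the same strain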; conditions: S. cerevisiae rad50 strain growth inhibition, hits give high values
How it was run: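 Compounds were tested on a yeast strain with an engineered DNA damage repair alteration; the reported value is growth inhibition normalised to vehicle treatment.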

[6] = NCI Yeast Anticancer Drug Screen. Data for the mec2-1 strain (AID 157); conditions: S. cerevisiae mec2-1 strain, hits give high values
How it was run: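 Mutant yeast (mec2-1) grown with compound; growth inhibition relative to vehicle control reported.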

[7] = NCI Yeast Anticancer Drug Screen. Data for the rad14 strain (AID 159);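 note: 0% = growth of vehicle-treated control cultures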; conditions: S. cerevisiae rad14 strain growth inhibition, hits give high values
How it was run: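 Compound-treated yeast with a defined DNA-repair lesion; growth inhibition normalised to vehicle-treated cultures.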

[8] = NCI Yeast Anticancer Drug Screen. Data for the sgs1 mgt1 strain (AID 161);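 note: 0% = growth of cultures given vehicle only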; conditions: S. cerevisiae sgs1 mgt1 strain, hits give high values
How it was run: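 Yeast cells carrying a defined DNA-repair defect were exposed to test compounds. Growth inhibition was measured relative to vehicle-treated controls.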

[9] = NCI Yeast Anticancer Drug Screen. Data for the CLN2oe strain (AID 163);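 note: 0% = growth of vehicle-only control cultures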; conditions: S. cerevisiae CLN2oe strain, hits give high values
How it was run: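 Compounds are applied to yeast harbouring a defined cell-cycle control change; reduced growth compared with vehicle-treated controls gives the value.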

[10] = NCI Yeast Anticancer Drug Screen. Data for the cln2 rad14 strain (AID 165);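 note: 0% = growth equal to vehicle treated cultures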; conditions: S. cerevisiae cln2 rad14 strain, hits give high values
How it was run: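 Readout is yeast growth inhibition versus vehicle-treated controls, using a strain with cln2 and rad14 alterations exposed to compound.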

[11] = NCI Yeast Anticancer Drug Screen. Data for the bub3 strain (AID 167); conditions: S. cerevisiae bub3 mutant strain, hits give high values
How it was run: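 Growth of a checkpoint-deficient yeast mutant is measured after compound exposure. Values represent inhibition relative to vehicle.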

[12] = NCI Yeast Anticancer Drug Screen. Data for the wt2 strain (AID 169);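 note: 0% = growth of vehicle-treated yeast cultures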; conditions: S. cerevisiae wt2 strain growth inhibition, hits give high values
How it was run: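 Against vehicle-treated controls, the growth of yeast exposed to each compound was compared, and the inhibition was recorded.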

[13] = NCI Yeast Anticancer Drug Screen. Data for the mlh1 strain (AID 171);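 note: 0% = growth of vehicle-treated control cultures of the same strain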; conditions: S. cerevisiae mlh1 strain growth inhibition, hits give high values
How it was run: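 Measured: yeast growth. Reference: vehicle-treated controls. Organism: strain with a defined alteration affecting DNA damage repair or cell cycle control, treated with compound.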

[14] = NCI Yeast Anticancer Drug Screen. Data for the sgs1 strain (AID 173);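 note: 0% = growth of vehicle-only control cultures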; conditions: S. cerevisiae sgs1 mutant, hits give high values
How it was run: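 Each compound was added to cultures of the altered yeast strain. Growth was recorded, and inhibition was derived by comparison with vehicle controls.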

[15] = NCI Yeast Anticancer Drug Screen. Data for the mlh1 rad18 strain (AID 175); conditions: S. cerevisiae mlh1 rad18 strain growth inhibition, hits give high values
How it was run: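 Genetically defined yeast (DNA repair-deficient) exposed to compounds; growth inhibition determined relative to vehicle.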

[16] = NCI Yeast Anticancer Drug Screen. Data for the rad18 strain (AID 177); conditions: S. cerevisiae rad18 mutant growth inhibition, hits give high values
How it was run: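 Vehicle-treated cultures served as the baseline for scoring compound-induced growth inhibition in DNA-repair-mutant yeast.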

[17] = at 5.0 µM (retest, dose inferred, filed as 0.5)
[18] = at 50.0 µM (retest, dose inferred, filed as 5.0)

Measured: growth inhibition

O=[N+]([O-])c1ccc(=S)[nH]c1
active: [1]; at 100.0 µM 93% | [2]; at 100.0 µM 78% | [3]; at 33.0 µM 85% | [3]; at 100.0 µM 97% | [4]; at 100.0 µM 93% | [5]; [18] 99% | [5]; at 50.0 µM 98.8% | [5]; at 100.0 µM 86% | [6]; [18] 88% | [6]; at 50.0 µM 99.4% | [6]; at 100.0 µM 99% | [7]; at 100.0 µM 99% | [8]; [18] 100% | [8]; at 50.0 µM 98.2% | [11]; [18] 98% | [11]; at 50.0 µM 99.3% | [11]; at 100.0 µM 98% | [12]; at 100.0 µM 93% | [13]; at 100.0 µM 96% | [14]; at 33.0 µM 76% | [14]; at 100.0 µM 99% | [15]; [18] 99% | [15]; at 50.0 µM 93.1% | [16]; at 100.0 µM 94%
inactive: [1]; at 1.2 µM 1% | [1]; at 3.7 µM 0% | [1]; at 11.0 µM -1% | [1]; at 33.0 µM 49% | [2]; at 1.2 µM -1% | [2]; at 3.7 µM -2% | [2]; at 11.0 µM -6% | [2]; at 33.0 µM 13% | [3]; at 1.2 µM 0% | [3]; at 3.7 µM -2% | [3]; at 11.0 µM 23% | [4]; at 1.2 µM -3% | [4]; at 3.7 µM -2% | [4]; at 11.0 µM 1% | [4]; at 33.0 µM 34% | [5]; at 1.2 µM 0% | [5]; at 3.7 µM -6% | [5]; [17] -5% | [5]; at 11.0 µM -5% | [5]; at 33.0 µM 28% | [6]; at 1.2 µM -2% | [6]; at 3.7 µM -1% | [6]; [17] -9% | [6]; at 11.0 µM -5% | [6]; at 33.0 µM 60% | [7]; at 1.2 µM -5% | [7]; at 3.7 µM -6% | [7]; at 11.0 µM -5% | [7]; at 33.0 µM 42% | [8]; [17] 32% | [9]; at 1.2 µM -1% | [9]; at 3.7 µM -8% | [9]; at 11.0 µM -8% | [9]; at 33.0 µM -10% | [9]; at 100.0 µM 67% | [10]; [17] 5% | [10]; [18] 55% | [10]; at 50.0 µM 37.6% | [11]; at 1.2 µM -6% | [11]; at 3.7 µM -7% | [11]; [17] 10% | [11]; at 11.0 µM -6% | [11]; at 33.0 µM 54% | [12]; at 1.2 µM 0% | [12]; at 3.7 µM 1% | [12]; at 11.0 µM 2% | [12]; at 33.0 µM 39% | [13]; at 1.2 µM 0% | [13]; at 3.7 µM 1% | [13]; at 11.0 µM 1% | [13]; at 33.0 µM 52% | [14]; at 1.2 µM 0% | [14]; at 3.7 µM 4% | [14]; at 11.0 µM 17% | [15]; [17] 51% | [16]; at 1.2 µM -1% | [16]; at 3.7 µM 0% | [16]; at 11.0 µM -5% | [16]; at 33.0 µM 40%

CCOC(=O)c1cnc2cc(C(F)(F)F)ccc2c1N=[N+]=[N-]
inactive: [1]; at 1.2 µM 12% | [1]; at 3.7 µM 13% | [1]; at 11.0 µM 23% | [1]; at 33.0 µM 48% | [2]; at 1.2 µM 3% | [2]; at 3.7 µM 4% | [2]; at 11.0 µM 8% | [2]; at 33.0 µM 37% | [3]; at 1.2 µM 6% | [3]; at 3.7 µM 13% | [3]; at 11.0 µM 26% | [3]; at 33.0 µM 54% | [4]; at 1.2 µM 4% | [4]; at 3.7 µM 6% | [4]; at 11.0 µM 22% | [4]; at 33.0 µM 66% | [5]; at 1.2 µM 8% | [5]; at 3.7 µM 25% | [5]; [17] 7% | [5]; at 11.0 µM 23% | [5]; at 33.0 µM 50% | [5]; [18] 20% | [5]; at 50.0 µM 44.4% | [6]; at 1.2 µM 14% | [6]; at 3.7 µM 12% | [6]; [17] -3% | [6]; at 11.0 µM 22% | [6]; at 33.0 µM 56% | [6]; [18] 4% | [6]; at 50.0 µM 20.2% | [7]; at 1.2 µM 7% | [7]; at 3.7 µM 3% | [7]; at 11.0 µM 12% | [7]; at 33.0 µM 49% | [8]; [17] -1% | [8]; [18] -3% | [8]; at 50.0 µM 43.4% | [9]; at 1.2 µM 11% | [9]; at 3.7 µM 12% | [9]; at 11.0 µM 18% | [9]; at 33.0 µM 64% | [10]; [17] -4% | [10]; [18] 1% | [10]; at 50.0 µM 25.1% | [11]; at 1.2 µM 11% | [11]; at 3.7 µM 7% | [11]; [17] -17% | [11]; at 11.0 µM 14% | [11]; at 33.0 µM 46% | [11]; [18] 48% | [11]; at 50.0 µM -3.4%
active: [1]; at 100.0 µM 85% | [2]; at 100.0 µM 87% | [3]; at 100.0 µM 82% | [4]; at 100.0 µM 92% | [5]; at 100.0 µM 83% | [6]; at 100.0 µM 90% | [7]; at 100.0 µM 93% | [9]; at 100.0 µM 87% | [11]; at 100.0 µM 74%
